# Reference: PubChem BioAssay (Tox21)
# Results filed as inconclusive are left out. A call without a number means that no potency is given here. A number with no mark means an inactive call. Active and inactive are the calls of the source. Unless noted, calls come from the whole dose curve; as a rule, active = well fitted curve in the direction sought with a large enough effect in the repeat runs; inconclusive = weak or mixed curves; inactive = no such curve, though single readings can be large; an effect the other way counts as inactive or inconclusive.
# Legend:
# [1] = biological target: Peroxisome proliferator-activated receptor delta (Homo sapiens) (UniProt Q03181); test: qHTS assay to identify small molecule agonists of the peroxisome proliferator-activated receptor delta (PPARd) signaling pathway (AID 743212; calls by dose curve)
# Outline: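 A PPARd-bla HEK293H line with beta-lactamase under an Upstream Activator Sequence is treated with compounds at 37 C. Substrate loading for 2 h at room temperature precedes the fluorescence measurement.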
# [2] = qHTS assay to identify small molecule antagonists of the peroxisome proliferator-activated receptor delta (PPARd) signaling pathway - cell viability counter screen (AID 743213); note: nearly all actives have a fitted effect of over 50% in size
# Outline: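 HEK293H cells with the PPARd UAS-bla reporter, co-treated 17 h at 37 C with compounds and L165041 (300 nM final), were lysed with CellTiter-Glo. Luminescence indicated viable cell content.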
# [3] = biological target: Peroxisome proliferator-activated receptor delta (Homo sapiens) (UniProt Q03181); test: qHTS assay to identify small molecule antagonists of the peroxisome proliferator-activated receptor delta (PPARd) signaling pathway (AID 743215; active = well fitted inhibition curve with a large enough effect in the signal ratio in the repeat runs, not every such curve was filed as active; the % refers to the signal ratio;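 note: cells stimulated with agonist L165041 at 300 nM final during compound exposure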; note: potency is the fitted concentration of half-maximal effect)
# Outline: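 Antagonist-mode beta-lactamase reporter screen: HEK293H cells with UAS-bla under PPARd control, stimulated by 300 nM L165041 (final) alongside test compound for 17 h at 37 C, then FRET fluorescence after 2 h substrate incubation.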
# [4] = qHTS assay to identify small molecule agonists of the farnesoid-X-receptor (FXR) signaling pathway - cell viability counter screen (AID 743218); note: nearly all actives have a fitted effect of over 45% in size; note: potency is the fitted concentration of half-maximal effect
# Outline: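 In GeneBLAzer FXR-UAS-bla HEK 293T cells, compounds act for 16 h at 37 C. Cell viability is then scored in the reporter wells by CellTiter-Glo, 30 min at RT, luminescence.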
# [5] = qHTS assay to identify small molecule antagonists of the farnesoid-X-receptor (FXR) signaling pathway - cell viability counter screen (AID 743221; active = well fitted cell-killing curve with a large enough effect in the repeat runs, not every such curve was filed as active; note: nearly all actives have a fitted effect of over 50% in size)
# Outline: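 Cytotoxicity is taken from ATP luminescence (CellTiter-Glo, 30 min, room temperature) in FXR-bla HEK 293T cells previously incubated 16 h at 37 C with compound and chenodeoxycholic acid at 50 uM final.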
# [6] = biological target: Vitamin D3 receptor (Homo sapiens) (UniProt P11473); test: qHTS assay to identify small molecule agonists of the vitamin D receptor (VDR) signaling pathway (AID 743222; calls by dose curve)
# Outline: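 Agonist activity measured in VDR-bla reporter cells. Exposure 16 h, 37C, 5% CO2; detection by B/G FRET substrate, 2 h RT.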
# [7] = biological target: Vitamin D3 receptor (Homo sapiens) (UniProt P11473); test: qHTS assay to identify small molecule antagonists of the vitamin D receptor (VDR) signaling pathway (AID 743223; active = well fitted inhibition curve with a large enough effect in the signal ratio in the repeat runs, not every such curve was filed as active; the % refers to the signal ratio)
# Outline: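 Quantitative HTS in VDR-bla reporter cells stimulated with 1alpha,25-dihydroxyvitamin D3, 3 nM final. Compound exposure 16 h, 37C, 5% CO2. Read-out: beta-lactamase FRET substrate fluorescence, 2 h RT.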
# [8] = qHTS assay to identify small molecule agonists of the vitamin D receptor (VDR) signaling pathway - cell viability counter screen (AID 743224); note: nearly all actives have a fitted effect of over 50% in size; note: potency is the fitted concentration of half-maximal effect
# Outline: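 VDR-bla cell line, quantitative HTS format; 16 h compound incubation (37C, 5% CO2); ATP-based CellTiter-Glo luminescence measured in the reporter assay wells.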
# [9] = qHTS assay to identify small molecule antagonists of the vitamin D receptor (VDR) signaling pathway - cell viability counter screen (AID 743225); note: nearly all actives have a fitted effect of over 50% in size; note: potency is the fitted concentration of half-maximal effect
# Outline: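 Same-well multiplex: following 16 h treatment of HEK 293T cells carrying a UAS-driven beta-lactamase reporter with compound and agonist (3 nM final), and a 2 h FRET substrate step, CellTiter-Glo was added and luminescence read after 30 min.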
# [10] = qHTS assay to identify small molecule agonists of the NFkB signaling pathway - cell viability counter screen (AID 1159515; calls by dose curve; note: series mostly up to about 61 µM; nearly all actives have a fitted effect of over 55% in size)
# Outline: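 Viability in NFkB-bla ME-180 cells was measured by CellTiter-Glo luminescence, 30 min room temperature, in wells already treated 5 hr with compounds and read for reporter FRET.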
# [11] = qHTS assay to identify small molecule agonists of the endoplasmic reticulum stress response signaling pathway (AID 1159516; active = well fitted activation curve with a large enough effect in the signal ratio in the repeat runs, not every such curve was filed as active; the % refers to the signal ratio)
# Outline: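 ER stress element reporter (bla) in HeLa. 1,500 cells/well, overnight attachment; 5 hr compound; 2 hr RT substrate; dual-emission fluorescence.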
# [12] = biological target: Nuclear receptor ROR-gamma (Homo sapiens) (UniProt P51449); test: qHTS assay to identify small molecule antagonists of the retinoid-related orphan receptor gamma (ROR-gamma) signaling pathway (AID 1159521; note: nearly all actives have a fitted effect of over 50% in size; note: potency is the fitted concentration of half-maximal effect)
# Outline: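 Inducible-expression reporter assay: doxycycline (1 uM final) switched on RORγ in CHO cells bearing a ROR response element-luciferase construct, with test compounds present from 2 h beforehand. Decreased luminescence after 16 h defined antagonist activity.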
# [13] = qHTS assay to identify small molecule agonists of the AP-1 signaling pathway - cell viability counter screen (AID 1159525; calls by dose curve; note: nearly all actives have a fitted effect of over 55% in size; note: potency is the fitted concentration of half-maximal effect)
# Outline: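 ME-180 AP-1-bla, 2500 cells/well, Opti-MEM + 0.5% dialyzed FBS; overnight 37 °C; cpd 15-pt titration, 5 h 37 °C; CellTiter-Glo 30 min RT; luminescence read; normalised to TOAB and DMSO controls.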
# [14] = qHTS assay to identify small molecule agonists of the peroxisome proliferator-activated receptor delta (PPARd) signaling pathway - cell viability counter screen (AID 743211); note: nearly all actives have a fitted effect of over 55% in size; note: potency is the fitted concentration of half-maximal effect
# Outline: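 Tox21 library compounds, delivered in DMSO, were incubated 17 h with PPARd-bla HEK293H cells; cytotoxicity was taken from CellTiter-Glo luminescence read 30 min after reagent addition.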
# [15] = biological target: Bile acid receptor (Homo sapiens) (UniProt Q96RI1); test: qHTS assay to identify small molecule agonists of the farnesoid-X-receptor (FXR) signaling pathway (AID 743220; active = well fitted activation curve with a large enough effect in the signal ratio in the repeat runs, not every such curve was filed as active; the % refers to the signal ratio)
# Outline: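 Beta-lactamase reporter under UAS control in GeneBLAzer FXR HEK 293T cells (5000/well) measured with LiveBLAzer FRET substrate after 2 h at room temperature. Compound exposure lasted 16 h at 37C.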
# [16] = qHTS assay to identify small molecule antagonists of the retinoid-related orphan receptor gamma (ROR-gamma) signaling pathway - cell viability counter screen (AID 1159520); note: nearly all actives have a fitted effect of over 50% in size
# Outline: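 Tet-on ROR gamma CHO cells (1,000/well) were plated 4 hr, given compounds in DMSO for 2 hr at 37 C, then induced with 1 uM final doxycycline for 16 hr. Viability was read as ATP by CellTiter-Glo luminescence after 30 min.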
# [17] = qHTS assay to identify small molecule agonists of the AP-1 signaling pathway (AID 1159526; calls by dose curve)
# [18] = biological target: Bile acid receptor (Homo sapiens) (UniProt Q96RI1); test: qHTS assay to identify small molecule antagonists of the farnesoid-X-receptor (FXR) signaling pathway (AID 743217; active = well fitted inhibition curve with a large enough effect in the signal ratio in the repeat runs, not every such curve was filed as active; the % refers to the signal ratio)
# Outline: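 Beta-lactamase reporter under UAS control in HEK 293T cells; compound exposure 16 h at 37 °C in the presence of chenodeoxycholic acid (50 uM final); signal from B/G FRET substrate after 2 h at room temperature.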
# [19] = biological target: Retinoic acid receptor RXR-alpha (Homo sapiens) (UniProt P19793); test: qHTS assay to identify small molecule agonists of the RXR signaling pathway (AID 1159527; calls by dose curve; note: nearly all actives have a fitted effect of over 35% in size)
# Outline: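 Compounds in DMSO were added to RXR-alpha-UAS-bla HEK 293T cells kept in 2% charcoal-stripped serum, and incubated 16 hr at 37 C with 5% CO2. Reporter signal came from a 2 hr B/G FRET substrate step.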
# Bile acid receptor (Homo sapiens), sequence (Q96RI1 whole entry, looked up): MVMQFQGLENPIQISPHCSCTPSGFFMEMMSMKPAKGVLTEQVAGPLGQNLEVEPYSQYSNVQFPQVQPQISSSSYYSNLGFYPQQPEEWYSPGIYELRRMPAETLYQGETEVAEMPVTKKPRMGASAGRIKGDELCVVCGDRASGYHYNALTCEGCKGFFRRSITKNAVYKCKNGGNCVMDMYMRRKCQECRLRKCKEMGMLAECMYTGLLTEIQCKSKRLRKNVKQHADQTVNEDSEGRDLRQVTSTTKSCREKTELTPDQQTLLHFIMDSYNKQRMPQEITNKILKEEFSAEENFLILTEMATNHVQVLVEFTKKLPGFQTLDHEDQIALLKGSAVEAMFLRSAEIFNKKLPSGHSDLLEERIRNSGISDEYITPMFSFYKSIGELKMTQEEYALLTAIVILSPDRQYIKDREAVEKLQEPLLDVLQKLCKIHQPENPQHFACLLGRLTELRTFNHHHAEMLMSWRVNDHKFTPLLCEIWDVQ
# Peroxisome proliferator-activated receptor delta (Homo sapiens), sequence (Q03181 whole entry, looked up): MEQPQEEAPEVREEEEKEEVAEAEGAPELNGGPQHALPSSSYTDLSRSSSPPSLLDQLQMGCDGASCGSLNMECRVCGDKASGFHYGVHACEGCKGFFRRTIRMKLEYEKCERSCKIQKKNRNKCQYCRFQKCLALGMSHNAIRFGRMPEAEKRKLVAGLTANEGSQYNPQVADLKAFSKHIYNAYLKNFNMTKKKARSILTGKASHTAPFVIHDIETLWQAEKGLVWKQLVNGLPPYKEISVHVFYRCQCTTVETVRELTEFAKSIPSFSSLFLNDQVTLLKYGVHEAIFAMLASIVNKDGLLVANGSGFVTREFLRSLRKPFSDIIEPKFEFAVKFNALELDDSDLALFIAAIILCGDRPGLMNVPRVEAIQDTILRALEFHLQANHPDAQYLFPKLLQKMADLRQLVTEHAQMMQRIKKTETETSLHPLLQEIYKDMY
# Vitamin D3 receptor (Homo sapiens), sequence (P11473 whole entry, looked up): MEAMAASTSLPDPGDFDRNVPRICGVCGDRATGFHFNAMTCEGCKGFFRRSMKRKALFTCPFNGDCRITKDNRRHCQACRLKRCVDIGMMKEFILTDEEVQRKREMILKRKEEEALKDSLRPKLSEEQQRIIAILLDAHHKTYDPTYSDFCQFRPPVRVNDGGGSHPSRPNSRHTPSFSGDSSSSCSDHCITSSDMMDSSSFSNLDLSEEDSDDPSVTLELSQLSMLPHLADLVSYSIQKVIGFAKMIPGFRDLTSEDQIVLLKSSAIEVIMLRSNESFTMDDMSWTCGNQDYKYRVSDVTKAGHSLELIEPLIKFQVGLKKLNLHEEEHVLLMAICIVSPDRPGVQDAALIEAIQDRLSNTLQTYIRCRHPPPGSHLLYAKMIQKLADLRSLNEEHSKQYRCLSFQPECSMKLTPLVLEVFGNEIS
# Retinoic acid receptor RXR-alpha (Homo sapiens), sequence (P19793 whole entry, looked up): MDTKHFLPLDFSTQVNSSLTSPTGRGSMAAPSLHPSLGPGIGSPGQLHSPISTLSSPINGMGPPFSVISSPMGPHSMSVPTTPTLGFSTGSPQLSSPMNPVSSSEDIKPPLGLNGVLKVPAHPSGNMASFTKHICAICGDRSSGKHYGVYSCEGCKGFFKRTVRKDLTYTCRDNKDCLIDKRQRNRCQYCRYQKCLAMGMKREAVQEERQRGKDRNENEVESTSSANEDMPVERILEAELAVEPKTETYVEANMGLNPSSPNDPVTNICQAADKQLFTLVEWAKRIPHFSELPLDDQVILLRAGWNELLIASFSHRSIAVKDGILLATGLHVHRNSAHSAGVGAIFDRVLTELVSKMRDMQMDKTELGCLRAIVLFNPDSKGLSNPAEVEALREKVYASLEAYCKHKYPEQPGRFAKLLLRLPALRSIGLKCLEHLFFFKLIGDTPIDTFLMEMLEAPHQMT
SMILES,Potency [1],Potency [2],Potency [3],Potency [4],Potency [5],Potency [6],Potency [7],Potency [8],Potency [9],Potency [10],Potency [11],Potency [12],Potency [13],Potency [14],Potency [15],Potency [16],Potency [17],Potency [18],Potency [19]
OC12N=C(c3ccccc3)SC1Cc1cc(Cl)ccc12 (stereo unspecified),inactive,inactive,inactive,inactive,inactive,inactive,inactive,inactive,inactive,inactive,inactive,inactive,inactive,,,,,,
CCOC(=O)c1ccc(C2CCC(NC[C@H](O)COc3ccc(O)c(NS(C)(=O)=O)c3)CC2)cc1 (stereo partly specified),inactive,,,35.9 µM (active),,,,40.3 µM (active),35.9 µM (active),inactive,inactive,,,35.9 µM (active),inactive,inactive,,,
c1ccc(C(O[C@@H]2CCCN(CCc3ccc4c(c3)OCO4)C2)c2ccccc2)cc1,,inactive,,,inactive,,,,,inactive,inactive,61.1 µM (active),,,,,,,
O=C(O)CCN(C1(C(=O)NO)CCCC1)S(=O)(=O)c1ccc(Oc2ccc(F)cc2)cc1,,inactive,,inactive,inactive,,,inactive,inactive,inactive,inactive,,inactive,,,inactive,inactive,,
Sc1nc2ccccc2s1,inactive,,38.9 µM (active),inactive,inactive,inactive,inactive,,inactive,inactive,inactive,,inactive,,,,,inactive,
CN(C)C(=O)COC(=O)Cc1ccc(OC(=O)c2ccc(N=C(N)N)cc2)cc1,,inactive,,inactive,inactive,,,inactive,inactive,inactive,inactive,,inactive,,inactive,inactive,inactive,inactive,inactive
[Cu+],,inactive,inactive,inactive,inactive,,,,inactive,inactive,inactive,,inactive,inactive,,,,,inactive
CCCCCC(C)OC(=O)COc1ccc(Cl)c2cccnc12 (stereo unspecified),inactive,,,inactive,inactive,inactive,inactive,,inactive,inactive,inactive,inactive,34.7 µM (active),,inactive,,,,
CC(C)=CCC1=C(O)c2ccccc2C(=O)C1=O,inactive,,,inactive,,inactive,inactive,inactive,,inactive,inactive,13.6 µM (active),inactive,inactive,,,,,
Nc1cc(Cl)c(O)c(Cl)c1,,inactive,,inactive,inactive,,,inactive,inactive,inactive,inactive,68.6 µM (active),,,,,,,
Cc1ccc(O)c(O)c1,,,inactive,inactive,inactive,,inactive,,inactive,inactive,inactive,,inactive,,inactive,,inactive,,inactive
